Results published in the OligoGym collection.

Biological target: AP4E1
Assay: pooled miR-30 sensor sort-seq; sequence = guide strand
Details: shRNA
Further: reference of the scale not given here.

Sequence | sensor-assay potency score (higher = more potent)
AAGAACTTGAGATTGATCCTTT | 0.655
TTTTCTTCGTACAATCTCCTTA | 0.18
TTCATTGTCTGAATAAACCATG | -0.705
TAACTTGAAGAAATCTCTGTGG | 0.558
TATTTGTCTCTTTCAGTCCTGT | -0.0122
TAATTTTTCTTCTTCGTGCTTG | 0.244
TTCATTATTACAGACTTCCATA | -0.778
TTTCTTTATACCTTCCAGCTTC | -0.271
TAAAGAAGCATCTACCACCAAG | -0.753
TTTCAGACTACTCAGTTCCTGC | -0.633
TACAACTGTATTCACAAGGAGA | -0.841
TACATTAATTCACTTGTCCTTT | -0.311

Biological target: AP4S1
Assay: as above
Details: shRNA

Sequence | sensor-assay potency score (higher = more potent)
TTATATTCAATGAAAGAGCATT | -1.02
TATATCAGCTTAAAATCCTTAT | -0.456
ATTAACTCCAACCACAATGAAG | -1.9
TTTGAATGATGAACTGTCTGGA | 0.922
TTAGAAAGTCGAGTCTGCCCTT | 0.201
TAGAAAGTCGAGTCTGCCCTTG | -0.4
TAAATAGCCATCTCGTTCTCAG | -0.314
TTGTTCATTGGATCGAGAGAGA | -1.06
TGAATGATGAACTGTCTGGAGA | -0.912
TTGAATGATGAACTGTCTGGAG | 0.198
TAAATCAAGAAAACATTCCGGA | 0.763
TTCATAAATAGCCATCTCGTTC | -1.14
